Source: PubChem
Gli-Sufu block = Gli-Sufu pathway antagonism | Sufu-KO-LIGHT fibroblasts, Gli luciferase reporter luminescence | inhibition, % at 5 µM | 340,000 compounds, 0.74% hits | AID 588413;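 active = inhibition above about 55%, limit read from the data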;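 note: 0% = DMSO-treated cells and 100% = wells with medium but no cells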
Jurkat NFkB inh = inhibitors of the PMA/ionomycin-induced NF-kB reporter in Jurkat cells | PMA/ionomycin-induced NF-kB luciferase reporter, luminescence | inhibition, % at 4 µM | 330,000 compounds, 0.53% hits; in the data active = inhibition above about 50%
Mdm2 MdmX PPI = inhibitors of human Mdm2/MdmX interaction. O15151+Q00987. SaOS-2 split-luciferase Mdm2/MdmX complementation, luminescence. inhibition, % at 8 µM. 330,000 compounds, 3% hits. AID 485346;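 active = inhibition of at least 50% at 8 µM in the primary screen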
Target sequence (O15151 whole entry, looked up): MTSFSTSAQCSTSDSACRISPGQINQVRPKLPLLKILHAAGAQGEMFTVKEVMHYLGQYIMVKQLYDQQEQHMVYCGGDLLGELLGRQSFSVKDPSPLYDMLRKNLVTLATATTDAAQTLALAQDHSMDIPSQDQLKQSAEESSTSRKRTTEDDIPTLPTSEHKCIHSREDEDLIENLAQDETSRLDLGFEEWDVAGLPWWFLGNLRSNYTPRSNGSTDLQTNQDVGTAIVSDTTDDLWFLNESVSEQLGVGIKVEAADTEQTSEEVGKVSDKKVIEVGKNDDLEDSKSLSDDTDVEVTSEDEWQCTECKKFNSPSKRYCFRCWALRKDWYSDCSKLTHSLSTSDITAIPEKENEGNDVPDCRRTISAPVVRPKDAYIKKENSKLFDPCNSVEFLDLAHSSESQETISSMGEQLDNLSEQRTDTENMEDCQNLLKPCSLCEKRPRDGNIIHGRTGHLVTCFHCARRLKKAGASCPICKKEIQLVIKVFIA
Target sequence (Q00987 whole entry, looked up): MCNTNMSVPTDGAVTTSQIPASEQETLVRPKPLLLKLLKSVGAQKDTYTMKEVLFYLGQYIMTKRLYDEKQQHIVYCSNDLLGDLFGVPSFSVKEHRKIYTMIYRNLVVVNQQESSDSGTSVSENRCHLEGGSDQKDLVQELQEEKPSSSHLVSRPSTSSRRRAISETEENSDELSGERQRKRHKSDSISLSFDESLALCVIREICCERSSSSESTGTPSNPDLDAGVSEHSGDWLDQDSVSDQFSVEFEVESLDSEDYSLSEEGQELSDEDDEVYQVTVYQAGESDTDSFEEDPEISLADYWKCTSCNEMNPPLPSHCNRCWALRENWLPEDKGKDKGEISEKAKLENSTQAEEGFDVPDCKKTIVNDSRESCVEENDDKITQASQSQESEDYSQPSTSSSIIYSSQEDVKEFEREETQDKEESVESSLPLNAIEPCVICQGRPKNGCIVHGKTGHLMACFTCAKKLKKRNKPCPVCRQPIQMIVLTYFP
697 NFkB inh = inhibitors of the PMA/ionomycin-induced NF-kB reporter in 697 B cells | inhibition, % at 4 µM | 330,000 compounds, 0.33% hits | 697 B-cell NF-kB luciferase reporter, 16 h; in the data active = inhibition above about 35%
Beta apoptosis = beta cell apoptosis inhibition; INS-1E cytokine-induced death, ATP luminescence, 48 h; percent of positive-control rescue, neutral wells zero; protection from apoptosis, % (test concentration not listed); 300,000 compounds, 0.8% hits;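 active = Every replicate reaches about 75%, or at least half do and their mean reaches it too, limit read from the data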;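 note: 0% = cytokine-treated negative control wells and 100% = positive control rescue; higher means more ATP so stronger rescue from cytokine killing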
An asterisk follows results filed as active. Sampled rows, rich in hits. Any-hit rate of the full collection: about 4%.

`CSCCC(NC(=O)c1ccccc1)C(=O)NNC(=O)c1csc(N2CCOCC2)n1` (configuration not stated) gave Gli-Sufu block -3, Jurkat NFkB inh -10, Mdm2 MdmX PPI 19, 697 NFkB inh -10 and Beta apoptosis -1.
`O=C(CCC1CCCC1)Nc1ccc(C(=O)NCc2cccnc2)cc1` gave Gli-Sufu block 26, Jurkat NFkB inh -17, Mdm2 MdmX PPI 6, 697 NFkB inh 10 and Beta apoptosis 100*.
Cc1cc(C(=O)O/N=C(\N)c2ccc(C(C)(C)C)cc2)no1 was read as Gli-Sufu block -45, Jurkat NFkB inh -105, Mdm2 MdmX PPI -103, 697 NFkB inh -200 and Beta apoptosis 3.
Screening CC1CCCCN1c1ncnc(N)c1[N+](=O)[O-] (configuration not stated) returned Gli-Sufu block -16, Jurkat NFkB inh -5, Mdm2 MdmX PPI 37, 697 NFkB inh -1 and Beta apoptosis -14.
`CCN(C(=O)COC(=O)c1ccccc1OCc1ccc(Cl)cc1)C1CCS(=O)(=O)C1` (configuration not stated) gave Gli-Sufu block 2, Jurkat NFkB inh -5, Mdm2 MdmX PPI 8, 697 NFkB inh 2 and Beta apoptosis 4.
For COc1ccc(S(=O)(=O)N2CCOCC2)cc1NC(=O)CSc1ncccn1 the results were Gli-Sufu block -1, Jurkat NFkB inh -3, Mdm2 MdmX PPI 12, 697 NFkB inh -2 and Beta apoptosis 5.
For CCN1/C(=C\c2ccc3cc(C)ccc3[n+]2CC)Sc2cc(C)c(C)cc21 the results were Gli-Sufu block 88*.
OC(CNCCC1C=Nc2ccccc21)Cn1c2ccc(Cl)cc2c2cc(Cl)ccc21 (configuration not stated) was read as Gli-Sufu block -2 and Beta apoptosis 100*.
Screening CCCCC(=O)Nc1nc(C)c(-c2csc(Nc3cc(Cl)ccc3OC)n2)s1 returned Gli-Sufu block -2, Jurkat NFkB inh -8, Mdm2 MdmX PPI -10, 697 NFkB inh 5 and Beta apoptosis 2.
O=C(Nc1ccccc1)c1nccn1Cc1ccc(F)cc1 was read as Gli-Sufu block -33, Jurkat NFkB inh -40, Mdm2 MdmX PPI -5, 697 NFkB inh -35 and Beta apoptosis 0.
Nc1ccc(Nc2ccc([N+](=O)[O-])cc2[N+](=O)[O-])cc1 was read as Gli-Sufu block 7, Jurkat NFkB inh -2, Mdm2 MdmX PPI 4, 697 NFkB inh 6 and Beta apoptosis 102*.
CN(C)c1ccc(C=c2c3ccccc3n3c2cc(-c2ccc(Cl)cc2)[n+]3C)cc1 was read as Gli-Sufu block 83*.
`Cc1sc2ncnc(NCCc3ccc(S(N)(=O)=O)cc3)c2c1C` gave Gli-Sufu block -16, Jurkat NFkB inh 43, Mdm2 MdmX PPI 19, 697 NFkB inh 2 and Beta apoptosis 93*.
O=[N+]([O-])/C=C/c1cn(Cc2ccc(F)cc2)c2ccccc12 was read as Gli-Sufu block -4, Jurkat NFkB inh 0, Mdm2 MdmX PPI 22, 697 NFkB inh 9 and Beta apoptosis 78*.
Screening COC(=O)c1c(N)n(CCCN2CCOCC2)c2nc3ccccc3nc12 returned Gli-Sufu block 2, Jurkat NFkB inh 2, Mdm2 MdmX PPI -12, 697 NFkB inh 18 and Beta apoptosis -10.
Screening CCOC(=O)Cn1c(-c2ccccc2)nc2ccccc2c1=O returned Gli-Sufu block 5, Jurkat NFkB inh 2, Mdm2 MdmX PPI 0, 697 NFkB inh 5 and Beta apoptosis -5.
`CC(=O)NC(CC(=O)NCCN1C(=O)S/C(=C\c2ccccc2)C1=O)c1ccccc1` (configuration not stated) gave Gli-Sufu block -2, Jurkat NFkB inh 15, Mdm2 MdmX PPI 11, 697 NFkB inh -3 and Beta apoptosis -4.
Screening CCC1=C(OC(=O)N(CC)CC)N2C(=O)OC(=NCCc3c[nH]c4ccccc34)[C@]2(C)[C@H]2C1=CC[C@H]1C(=O)N(CC(=O)OC)C(=O)[C@H]12 returned Gli-Sufu block 3, Jurkat NFkB inh 8, Mdm2 MdmX PPI 25, 697 NFkB inh 8 and Beta apoptosis 0.
`Cc1ccc(S(=O)(=O)N2CCOCC2)cc1C(=O)N1CCN(S(=O)(=O)c2ccccc2F)CC1` gave Gli-Sufu block 8.
Screening CN(C)c1ccc(C=c2c3cc([N+](=O)[O-])ccc3n3c2cc(-c2ccccc2)[n+]3C)cc1 returned Gli-Sufu block 81*.
For Cc1c(Cl)cccc1NC(=S)N(Cc1cccnc1)Cc1ccccc1Cl the results were Gli-Sufu block -25, Jurkat NFkB inh 4, Mdm2 MdmX PPI 12, 697 NFkB inh -4 and Beta apoptosis -3.
Screening CN(CCOc1ccc(Cl)cc1)C(=O)c1cccc(S(=O)(=O)N2CCN(Cc3ccccc3)CC2)c1 returned Gli-Sufu block 43.
For CCc1c(C2(O)CCCCC2)[nH]c2cc(C(F)(F)F)ccc12 the results were Gli-Sufu block 5, Jurkat NFkB inh -4, Mdm2 MdmX PPI 45, 697 NFkB inh -21 and Beta apoptosis 109*.
`COc1ccccc1-c1nnc2n1N=C(C(C)(C)C)CS2` gave Gli-Sufu block 2, Jurkat NFkB inh 1, Mdm2 MdmX PPI 2, 697 NFkB inh -3 and Beta apoptosis -10.
`Cc1ccccc1NC(=O)N1CCN(c2ncccn2)CC1` gave Gli-Sufu block 4, Jurkat NFkB inh -9, Mdm2 MdmX PPI -2, 697 NFkB inh -9 and Beta apoptosis 10.
For COc1cc(/C=C2/NC(=O)N(Cc3ccccc3F)C2=O)cc(OC)c1O the results were Gli-Sufu block 5, Jurkat NFkB inh -27, Mdm2 MdmX PPI -20, 697 NFkB inh 3 and Beta apoptosis -4.
Screening Cc1cccc(CNc2ccc(S(=O)(=O)N3CCCCC3)cc2)c1 returned Gli-Sufu block -16, Jurkat NFkB inh -2, Mdm2 MdmX PPI 11, 697 NFkB inh -5 and Beta apoptosis 101*.
Screening OC[C@H]1O[C@@H](n2cnc3c(NC4CCCC4)ncnc32)[C@H](O)[C@@H]1O returned Gli-Sufu block -1, Jurkat NFkB inh 8, Mdm2 MdmX PPI 14, 697 NFkB inh 5 and Beta apoptosis -6.
`N#C/C(=C/c1ccc(N2CCCCCC2)o1)c1ccc(Cl)cc1` gave Gli-Sufu block -30, Jurkat NFkB inh 17, Mdm2 MdmX PPI 15, 697 NFkB inh -12 and Beta apoptosis 81*.
`CC(=NNC(=S)N1CC2CCC(CC2)C1)c1ccncn1` gave Gli-Sufu block 85*.
For O=C(CN(c1ccc(F)cc1)S(=O)(=O)c1ccccc1)N1CCOCC1 the results were Gli-Sufu block 10, Jurkat NFkB inh 16, Mdm2 MdmX PPI -22, 697 NFkB inh -3 and Beta apoptosis -1.
Cc1oc(/N=C/c2ccccc2)c(C#N)c1C was read as Gli-Sufu block -15, Jurkat NFkB inh 12, Mdm2 MdmX PPI 11, 697 NFkB inh 4 and Beta apoptosis 165*.
`CC(C)c1nc(-c2ccccc2)c(-c2ccccc2)[nH]1` gave Gli-Sufu block 12, Jurkat NFkB inh -2, Mdm2 MdmX PPI 7, 697 NFkB inh 6 and Beta apoptosis 88*.
